Here are results for 8 sequences from PMC7862700, “An all-to-all approach to the identification of sequence-specific readers for epigenetic DNA modifications on cytosine”.

Test in all cases: DAPPL (digital affinity profiling via proximity ligation, sequencing); 10 mM Tris-HCl pH 7.5, 50 mM NaCl, 1 mM DTT, 4% glycerol, room temperature, 30 min; GST-TFs on glutathione beads, 16-mer random dsDNA library, 0.1% formaldehyde crosslink after washing; high values mean tight binding
Settings in all cases: protein: recombinant; tags: N-terminal GST; dsDNA, one strand shown

The target in test [1] is T1, FLI1 (Homo sapiens, UniProt Q01543 1-452).
T1 sequence: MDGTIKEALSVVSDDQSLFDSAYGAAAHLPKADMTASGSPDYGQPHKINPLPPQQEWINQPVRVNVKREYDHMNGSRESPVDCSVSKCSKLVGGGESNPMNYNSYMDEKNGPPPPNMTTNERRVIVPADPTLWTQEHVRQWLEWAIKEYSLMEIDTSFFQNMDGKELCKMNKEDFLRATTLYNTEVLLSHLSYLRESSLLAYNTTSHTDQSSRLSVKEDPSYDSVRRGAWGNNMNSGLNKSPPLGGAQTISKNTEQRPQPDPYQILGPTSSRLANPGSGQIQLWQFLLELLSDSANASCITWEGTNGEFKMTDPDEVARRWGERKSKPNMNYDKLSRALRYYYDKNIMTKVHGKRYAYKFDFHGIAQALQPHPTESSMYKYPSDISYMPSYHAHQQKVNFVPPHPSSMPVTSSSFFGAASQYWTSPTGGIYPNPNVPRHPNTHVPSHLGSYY
In outline: (§1)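 Each value of binding signal is a hexamer's read frequency for a factor divided by the same hexamer's frequency in the tag-only sample. Barcoded, bead-captured GST fusions of human transcription factors made in yeast were pooled with that sample and incubated with 200 nmole of a random double-stranded 16-mer DNA library in Tris/NaCl/DTT/glycerol buffer at room temperature for 30 min. Washing, 0.1% formaldehyde crosslinking, proximity ligation, PCR and Illumina NextSeq500 sequencing followed.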

Test [2] concerns the target T2, ELK1 (Homo sapiens, UniProt P19419 1-428).
T2 sequence: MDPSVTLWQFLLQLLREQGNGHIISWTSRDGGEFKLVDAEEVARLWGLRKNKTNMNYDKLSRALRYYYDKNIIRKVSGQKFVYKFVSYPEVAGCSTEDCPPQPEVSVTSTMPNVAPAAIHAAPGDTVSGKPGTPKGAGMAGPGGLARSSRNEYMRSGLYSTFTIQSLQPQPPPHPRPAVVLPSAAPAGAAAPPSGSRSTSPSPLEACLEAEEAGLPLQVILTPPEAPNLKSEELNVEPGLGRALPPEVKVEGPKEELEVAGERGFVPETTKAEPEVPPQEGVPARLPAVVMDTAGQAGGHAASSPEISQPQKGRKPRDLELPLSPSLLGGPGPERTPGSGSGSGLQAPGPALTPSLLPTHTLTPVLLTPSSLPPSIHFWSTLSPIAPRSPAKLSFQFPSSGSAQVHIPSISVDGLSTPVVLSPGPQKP
In outline:
as §1

Test [3] has as its target T3, GABPA (Homo sapiens, UniProt Q06546 1-454).
T3 sequence: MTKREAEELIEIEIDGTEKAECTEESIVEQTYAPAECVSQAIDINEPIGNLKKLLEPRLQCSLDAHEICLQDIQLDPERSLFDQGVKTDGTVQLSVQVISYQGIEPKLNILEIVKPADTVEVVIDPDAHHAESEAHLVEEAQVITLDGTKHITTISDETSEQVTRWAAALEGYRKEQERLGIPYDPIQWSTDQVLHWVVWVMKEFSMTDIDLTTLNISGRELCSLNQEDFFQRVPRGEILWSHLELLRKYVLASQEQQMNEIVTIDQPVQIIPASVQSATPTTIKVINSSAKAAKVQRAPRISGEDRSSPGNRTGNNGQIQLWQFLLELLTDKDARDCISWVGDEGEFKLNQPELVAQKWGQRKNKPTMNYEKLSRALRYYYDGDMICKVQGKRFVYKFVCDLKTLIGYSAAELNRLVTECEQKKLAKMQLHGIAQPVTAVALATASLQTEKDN
In outline: as §1

The target of test [4] is T4, ERG (Homo sapiens, UniProt P11308 1-479).
T4 sequence: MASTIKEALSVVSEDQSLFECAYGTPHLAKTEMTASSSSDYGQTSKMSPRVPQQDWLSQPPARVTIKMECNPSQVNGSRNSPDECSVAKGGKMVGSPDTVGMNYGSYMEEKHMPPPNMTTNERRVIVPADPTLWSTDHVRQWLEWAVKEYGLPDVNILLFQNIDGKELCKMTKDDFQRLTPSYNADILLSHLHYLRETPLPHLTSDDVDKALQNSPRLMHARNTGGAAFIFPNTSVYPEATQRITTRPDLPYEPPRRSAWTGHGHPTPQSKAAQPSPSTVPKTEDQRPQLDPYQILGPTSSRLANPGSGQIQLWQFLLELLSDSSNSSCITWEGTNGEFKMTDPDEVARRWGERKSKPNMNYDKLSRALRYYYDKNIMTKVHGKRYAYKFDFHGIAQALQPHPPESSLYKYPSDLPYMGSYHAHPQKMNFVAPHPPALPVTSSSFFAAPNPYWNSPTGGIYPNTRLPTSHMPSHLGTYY
The essentials:
as §1

In test [5] the target is ELF1 (Homo sapiens, UniProt P32519 1-619). The essentials: as §1
The target of test [6] is T5, EHF (Homo sapiens, UniProt Q9NZC4 1-300).
T5 sequence: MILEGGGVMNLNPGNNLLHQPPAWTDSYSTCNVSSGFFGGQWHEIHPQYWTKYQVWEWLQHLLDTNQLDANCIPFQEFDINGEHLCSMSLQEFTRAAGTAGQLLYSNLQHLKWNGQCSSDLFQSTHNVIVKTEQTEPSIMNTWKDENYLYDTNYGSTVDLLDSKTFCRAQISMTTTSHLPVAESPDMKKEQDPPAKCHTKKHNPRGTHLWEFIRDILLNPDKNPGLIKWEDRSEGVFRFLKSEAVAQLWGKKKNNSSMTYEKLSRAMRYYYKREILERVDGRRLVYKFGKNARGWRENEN
In outline:
as §1

The target of test [7] is SPI1 (Homo sapiens, UniProt P17947 1-270). The essentials:
as §1

Test [8] concerns the target SPIB (Homo sapiens, UniProt Q01892 1-262). In outline: as §1
Test [9] deals with T6, ELK3 (Homo sapiens, UniProt P41970 1-407).
T6 sequence: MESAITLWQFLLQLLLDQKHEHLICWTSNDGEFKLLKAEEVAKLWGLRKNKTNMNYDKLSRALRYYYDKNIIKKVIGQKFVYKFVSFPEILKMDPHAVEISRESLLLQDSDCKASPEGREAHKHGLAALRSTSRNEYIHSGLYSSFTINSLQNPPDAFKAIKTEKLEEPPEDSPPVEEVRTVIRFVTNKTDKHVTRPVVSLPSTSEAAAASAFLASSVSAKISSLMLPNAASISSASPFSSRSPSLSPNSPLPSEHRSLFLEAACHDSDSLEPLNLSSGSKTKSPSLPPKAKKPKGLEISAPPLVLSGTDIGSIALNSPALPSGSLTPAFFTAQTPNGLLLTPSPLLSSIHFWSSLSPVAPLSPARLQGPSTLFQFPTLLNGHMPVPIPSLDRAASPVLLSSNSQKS
The essentials:
as §1

ELF1, sequence (P32519 whole entry): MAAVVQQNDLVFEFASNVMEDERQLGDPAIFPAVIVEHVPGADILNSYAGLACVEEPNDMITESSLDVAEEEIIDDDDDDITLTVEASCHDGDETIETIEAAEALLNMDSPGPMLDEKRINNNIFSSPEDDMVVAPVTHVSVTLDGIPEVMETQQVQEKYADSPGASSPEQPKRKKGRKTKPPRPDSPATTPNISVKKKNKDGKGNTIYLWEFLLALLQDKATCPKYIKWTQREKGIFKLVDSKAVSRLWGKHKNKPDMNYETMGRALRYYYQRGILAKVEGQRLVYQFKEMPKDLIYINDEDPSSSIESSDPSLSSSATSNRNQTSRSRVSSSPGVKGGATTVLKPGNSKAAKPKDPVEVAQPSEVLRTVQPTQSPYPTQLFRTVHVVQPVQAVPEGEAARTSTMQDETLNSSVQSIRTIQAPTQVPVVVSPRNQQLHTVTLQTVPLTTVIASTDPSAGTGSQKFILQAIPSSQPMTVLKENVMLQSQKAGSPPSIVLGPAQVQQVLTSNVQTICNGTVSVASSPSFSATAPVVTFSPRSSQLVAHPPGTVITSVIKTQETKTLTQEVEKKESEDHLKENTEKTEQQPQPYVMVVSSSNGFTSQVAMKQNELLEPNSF
SPIB, sequence (Q01892 whole entry): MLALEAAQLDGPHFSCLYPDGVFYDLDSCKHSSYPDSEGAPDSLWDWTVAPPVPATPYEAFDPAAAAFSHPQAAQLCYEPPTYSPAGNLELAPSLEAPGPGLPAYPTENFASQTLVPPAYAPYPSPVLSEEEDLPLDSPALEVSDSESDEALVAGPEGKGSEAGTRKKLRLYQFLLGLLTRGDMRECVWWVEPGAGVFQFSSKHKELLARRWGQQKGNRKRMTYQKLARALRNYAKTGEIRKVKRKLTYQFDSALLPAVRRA

As for ATTTCT, the binding signal in [1] was 1.45 fold enrichment (6-mer frequency, TF over GST control); in test [2], 1.51 fold enrichment (6-mer frequency, TF over GST control); in test [3], 1.51 fold enrichment (6-mer frequency, TF over GST control); in [4], 1.5 fold enrichment (6-mer frequency, TF over GST control); in test [5], 1.48 fold enrichment (6-mer frequency, TF over GST control); in test [6], 1.3 fold enrichment (6-mer frequency, TF over GST control). Further, the binding signal in test [7] is 1.47 fold enrichment (6-mer frequency, TF over GST control); in test [8], 1.43 fold enrichment (6-mer frequency, TF over GST control); in test [9], 1.32 fold enrichment (6-mer frequency, TF over GST control).

Turning to ACTCTC, the binding signal in [1] was 1.5 fold enrichment (6-mer frequency, TF over GST control); in test [2] it was 1.59 fold enrichment (6-mer frequency, TF over GST control); in test [3] it was 1.41 fold enrichment (6-mer frequency, TF over GST control); in test [4], 1.47 fold enrichment (6-mer frequency, TF over GST control); in test [5], 1.55 fold enrichment (6-mer frequency, TF over GST control); in test [6], 1.47 fold enrichment (6-mer frequency, TF over GST control). For the same sequence, the binding signal in test [7] is 1.49 fold enrichment (6-mer frequency, TF over GST control); in test [8], 1.47 fold enrichment (6-mer frequency, TF over GST control); in test [9], 1.44 fold enrichment (6-mer frequency, TF over GST control).

Turning to TGCGAT, the binding signal in test [1] is 1.12 fold enrichment (6-mer frequency, TF over GST control); in test [2], 1.12 fold enrichment (6-mer frequency, TF over GST control); in test [3], 1.28 fold enrichment (6-mer frequency, TF over GST control); in test [4], 1.18 fold enrichment (6-mer frequency, TF over GST control); in [5], 1.16 fold enrichment (6-mer frequency, TF over GST control); in [6], 1.19 fold enrichment (6-mer frequency, TF over GST control). The binding signal in test [7] was 1.2 fold enrichment (6-mer frequency, TF over GST control); in test [8] it was 1.08 fold enrichment (6-mer frequency, TF over GST control); in test [9] it was 1.31 fold enrichment (6-mer frequency, TF over GST control).

As to CTCCTC, the binding signal was 1.36 fold enrichment (6-mer frequency, TF over GST control) in [1]; 1.38 fold enrichment (6-mer frequency, TF over GST control) in test [2]; 1.39 fold enrichment (6-mer frequency, TF over GST control) in test [3]; 1.26 fold enrichment (6-mer frequency, TF over GST control) in [4]; 1.32 fold enrichment (6-mer frequency, TF over GST control) in [5]; 1.54 fold enrichment (6-mer frequency, TF over GST control) in test [6]. The binding signal in [7] was 1.39 fold enrichment (6-mer frequency, TF over GST control); in test [8], 1.4 fold enrichment (6-mer frequency, TF over GST control); in test [9] it was 1.31 fold enrichment (6-mer frequency, TF over GST control).

With TTAACC, the binding signal in [1] was 1.2 fold enrichment (6-mer frequency, TF over GST control); in [2], 1.25 fold enrichment (6-mer frequency, TF over GST control); in [3], 1.18 fold enrichment (6-mer frequency, TF over GST control); in test [4] it was 1.21 fold enrichment (6-mer frequency, TF over GST control); in [5], 1.31 fold enrichment (6-mer frequency, TF over GST control); in test [6], 1.24 fold enrichment (6-mer frequency, TF over GST control). For the same sequence, the binding signal in test [7] is 1.23 fold enrichment (6-mer frequency, TF over GST control); in [8] it was 1.33 fold enrichment (6-mer frequency, TF over GST control); in test [9], 1.3 fold enrichment (6-mer frequency, TF over GST control).

AATTAG: the binding signal was 1.18 fold enrichment (6-mer frequency, TF over GST control) in [1]; 1.09 fold enrichment (6-mer frequency, TF over GST control) in [2]; 1.13 fold enrichment (6-mer frequency, TF over GST control) in test [3]; 1.11 fold enrichment (6-mer frequency, TF over GST control) in test [4]; 1.12 fold enrichment (6-mer frequency, TF over GST control) in test [5]; 1.06 fold enrichment (6-mer frequency, TF over GST control) in test [6]. The binding signal in test [7] was 1.1 fold enrichment (6-mer frequency, TF over GST control); in [8] it was 1.11 fold enrichment (6-mer frequency, TF over GST control); in test [9], 1.09 fold enrichment (6-mer frequency, TF over GST control).

Turning to ACGAAA, the binding signal was 1.2 fold enrichment (6-mer frequency, TF over GST control) in test [1]; 1.12 fold enrichment (6-mer frequency, TF over GST control) in test [2]; 1.15 fold enrichment (6-mer frequency, TF over GST control) in test [3]; 1.14 fold enrichment (6-mer frequency, TF over GST control) in test [4]; 1.13 fold enrichment (6-mer frequency, TF over GST control) in [5]; 1.19 fold enrichment (6-mer frequency, TF over GST control) in [6]. Further, the binding signal was 1.14 fold enrichment (6-mer frequency, TF over GST control) in test [7]; 1.16 fold enrichment (6-mer frequency, TF over GST control) in test [8]; 1.07 fold enrichment (6-mer frequency, TF over GST control) in test [9].

As to CCTAAG, the binding signal in test [1] was 1.09 fold enrichment (6-mer frequency, TF over GST control); in test [2] it was 1.14 fold enrichment (6-mer frequency, TF over GST control); in test [3], 1.12 fold enrichment (6-mer frequency, TF over GST control); in test [4], 1.16 fold enrichment (6-mer frequency, TF over GST control); in [5], 1.19 fold enrichment (6-mer frequency, TF over GST control); in test [6], 1.18 fold enrichment (6-mer frequency, TF over GST control). Moreover, the binding signal was 1.06 fold enrichment (6-mer frequency, TF over GST control) in [7]; 1.21 fold enrichment (6-mer frequency, TF over GST control) in [8]; 1.17 fold enrichment (6-mer frequency, TF over GST control) in test [9].
